Results on 19 compounds are retold here after paper PMC5540273 (PLoS ONE, 2017).

In one assay the test system is T1, TIE2.
T1 construct: gene TEK

The test system of another assay is T2, TRKA.
T2 construct: gene NTRK1

Another assay relates to T3, TRKC.
T3 construct: gene NTRK3

The test system of assay [1] is TYK2(JH1domain-catalytic).

For orientation: Kd means the equilibrium constant for the complex coming apart. High values mean lower affinity, low ones higher affinity.

Structures are written as SMILES.
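Also: kd values determined as follow-up on hits from a single-replicate KINOMEscan panel screen.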

In the assay on SRC, `Fc1cc(Cl)ccc1Nc1ccnc2cc(-c3ccc(CN4CCCCC4)o3)ccc12` [GW560116] returned a Kd of 4.4 µM.

Regarding `O=C1NC(=O)C(N2CCc3ccccc32)=C1c1ccccc1Cl` [SB-373598], the Kd with SRMS and with TAOK2 was over 10 µM each time.

Take `Cc1ccc(C(=O)Nc2ccc(Nc3ccnc4cc(-c5ccccn5)ccc34)cc2O)cc1.Cl` [GW440146]: the Kd in the assay with SRMS amounted to 0.35 µM; in the assay on TNK2 it was 0.12 µM.

As to `COc1cccc(-c2cc(-c3c[nH]nc3-c3ccccn3)ccn2)c1` [GW680338], the Kd in the assay with SRPK1 was over 10 µM.

As to `CS(=O)(=O)c1ccc(-c2nc3n(c2-c2ccncc2)CCC3)cc1` [SKF-105942], the dissociation constant (Kd) in the assay on STK16 and in the assay on TSSK1B was over 10 µM in each case.

In turn, `COc1cc2ncn(-c3cc(OCC4CCCO4)c(C(N)=O)s3)c2cc1OC` (centres unmarked) [GSK204607] gave a Kd in the assay on STK35 of 3.6 µM.

Take `Cl.O=C(Nc1cccc(-c2nn3ncccc3c2-c2ccnc(Nc3cccnc3)n2)c1)c1c(F)cccc1F` [GSK312879]: the Kd in the assay on STK36 amounted to 0.098 µM.

Turning to `Cc1ccccc1-n1cnc2c(N)ncnc21` [SKF-97510], the Kd in the assay on SYK and with TLK1 was over 10 µM in each case.

For `NC(=O)c1nnc2ccccc2c1N`, the Kd with TIE2 is over 10 µM.

`O=C(Nc1ccccc1)Nc1cccc(Oc2ccc3nccn3n2)c1`: in the assay on TIE2, the Kd is over 10 µM.

On to `Cc1ccc(-c2cc(-c3c[nH]nc3-c3ccccn3)ccn2)cc1` [GW684088], for which the Kd with TNIK is 0.16 µM.

In the assay with TNIK, `COc1ccc(Nc2nccc(-c3cccc(NC(=O)c4cc5cc(F)ccc5[nH]4)c3)n2)cc1` [GSK1229782] gave a Kd of 0.82 µM. Against the preceding compound, the Kd is about 5.1-fold higher.

The compound `Cc1cc(-c2ccc3c(c2)CC[C@@H](N[C@@H](C)c2ccccc2)C3)cnc1N.Cl` [GW412617] displayed a Kd in the assay with TRKA of 2.5 µM.

In the assay with TRKC, `COc1cccc(NC(=O)NC2CCN(c3ccnc(Nc4ccc(F)cc4)n3)C2)c1` (centres unmarked) [GSK1379721] returned a Kd of 0.31 µM. This counts as sub-micromolar.

In turn, `Cn1ccc2ncnc(Oc3ccc(Nc4nc5ccccc5[nH]4)cc3)c21` returned a dissociation constant Kd with TRPM6 of over 10 µM.

In turn, `CCCc1ccc(S(=O)(=O)NC2CCN(c3ccnc(Nc4ccc(F)cc4)n3)C2)cc1` (centres unmarked) [GSK1379715] returned a Kd in the assay with TSSK1B of over 10 µM.

In the assay with TXK, `Cc1cccc(-c2cc(Nc3ccncc3)c3ccccc3n2)n1` [GSK223675] returned a Kd of over 10 µM.

For `Cl.Oc1ccc(-c2nc(-c3ccccc3)[nH]c2-c2ccncc2)cc1` [SB-428218], the Kd in [1] was over 10 µM.

The compound `Cc1csc(-c2nc(Nc3ccncc3)c3ccccc3n2)n1` [GW869640] had a Kd in assay [1] of over 10 µM.
